Test results as given in the supplement of paper PMC11001985.
Values without a mark were called inactive.

What follows are targets tested with C#CCNC(=O)CCSSCCC(=O)NCCc1ccc(C=O)c(C=O)c1 (assay: lysine labeling ratio R10:1 (500 µM / 50 µM probe), SILAC-ABPP in living cells; higher = lower intrinsic lysine reactivity toward the probe, active = 2 or less). Conditions: HeLa; probe concentrations 500 vs 50 µM.
How it was run: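 The two probe levels, 50 µM and 500 µM, of an alkyne-tagged, disulfide-linked lysine probe were applied to living light and heavy SILAC HeLa cells in PBS at room temperature, and the labels were run in both forward and reverse orientation. Mixed lysates underwent biotin-azide click chemistry, trypsin digestion, neutravidin capture, DTT release and alkylation before LC-MS/MS on a TIMS-TOF Pro. R is the filtered median high-probe/low-probe MS1 peptide ratio for each lysine, summarised as the median over forward and reverse replicates. Nothing above 20 is reported; such values are set to 20.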

Sequence of UniProt P11717 (P11717 whole entry): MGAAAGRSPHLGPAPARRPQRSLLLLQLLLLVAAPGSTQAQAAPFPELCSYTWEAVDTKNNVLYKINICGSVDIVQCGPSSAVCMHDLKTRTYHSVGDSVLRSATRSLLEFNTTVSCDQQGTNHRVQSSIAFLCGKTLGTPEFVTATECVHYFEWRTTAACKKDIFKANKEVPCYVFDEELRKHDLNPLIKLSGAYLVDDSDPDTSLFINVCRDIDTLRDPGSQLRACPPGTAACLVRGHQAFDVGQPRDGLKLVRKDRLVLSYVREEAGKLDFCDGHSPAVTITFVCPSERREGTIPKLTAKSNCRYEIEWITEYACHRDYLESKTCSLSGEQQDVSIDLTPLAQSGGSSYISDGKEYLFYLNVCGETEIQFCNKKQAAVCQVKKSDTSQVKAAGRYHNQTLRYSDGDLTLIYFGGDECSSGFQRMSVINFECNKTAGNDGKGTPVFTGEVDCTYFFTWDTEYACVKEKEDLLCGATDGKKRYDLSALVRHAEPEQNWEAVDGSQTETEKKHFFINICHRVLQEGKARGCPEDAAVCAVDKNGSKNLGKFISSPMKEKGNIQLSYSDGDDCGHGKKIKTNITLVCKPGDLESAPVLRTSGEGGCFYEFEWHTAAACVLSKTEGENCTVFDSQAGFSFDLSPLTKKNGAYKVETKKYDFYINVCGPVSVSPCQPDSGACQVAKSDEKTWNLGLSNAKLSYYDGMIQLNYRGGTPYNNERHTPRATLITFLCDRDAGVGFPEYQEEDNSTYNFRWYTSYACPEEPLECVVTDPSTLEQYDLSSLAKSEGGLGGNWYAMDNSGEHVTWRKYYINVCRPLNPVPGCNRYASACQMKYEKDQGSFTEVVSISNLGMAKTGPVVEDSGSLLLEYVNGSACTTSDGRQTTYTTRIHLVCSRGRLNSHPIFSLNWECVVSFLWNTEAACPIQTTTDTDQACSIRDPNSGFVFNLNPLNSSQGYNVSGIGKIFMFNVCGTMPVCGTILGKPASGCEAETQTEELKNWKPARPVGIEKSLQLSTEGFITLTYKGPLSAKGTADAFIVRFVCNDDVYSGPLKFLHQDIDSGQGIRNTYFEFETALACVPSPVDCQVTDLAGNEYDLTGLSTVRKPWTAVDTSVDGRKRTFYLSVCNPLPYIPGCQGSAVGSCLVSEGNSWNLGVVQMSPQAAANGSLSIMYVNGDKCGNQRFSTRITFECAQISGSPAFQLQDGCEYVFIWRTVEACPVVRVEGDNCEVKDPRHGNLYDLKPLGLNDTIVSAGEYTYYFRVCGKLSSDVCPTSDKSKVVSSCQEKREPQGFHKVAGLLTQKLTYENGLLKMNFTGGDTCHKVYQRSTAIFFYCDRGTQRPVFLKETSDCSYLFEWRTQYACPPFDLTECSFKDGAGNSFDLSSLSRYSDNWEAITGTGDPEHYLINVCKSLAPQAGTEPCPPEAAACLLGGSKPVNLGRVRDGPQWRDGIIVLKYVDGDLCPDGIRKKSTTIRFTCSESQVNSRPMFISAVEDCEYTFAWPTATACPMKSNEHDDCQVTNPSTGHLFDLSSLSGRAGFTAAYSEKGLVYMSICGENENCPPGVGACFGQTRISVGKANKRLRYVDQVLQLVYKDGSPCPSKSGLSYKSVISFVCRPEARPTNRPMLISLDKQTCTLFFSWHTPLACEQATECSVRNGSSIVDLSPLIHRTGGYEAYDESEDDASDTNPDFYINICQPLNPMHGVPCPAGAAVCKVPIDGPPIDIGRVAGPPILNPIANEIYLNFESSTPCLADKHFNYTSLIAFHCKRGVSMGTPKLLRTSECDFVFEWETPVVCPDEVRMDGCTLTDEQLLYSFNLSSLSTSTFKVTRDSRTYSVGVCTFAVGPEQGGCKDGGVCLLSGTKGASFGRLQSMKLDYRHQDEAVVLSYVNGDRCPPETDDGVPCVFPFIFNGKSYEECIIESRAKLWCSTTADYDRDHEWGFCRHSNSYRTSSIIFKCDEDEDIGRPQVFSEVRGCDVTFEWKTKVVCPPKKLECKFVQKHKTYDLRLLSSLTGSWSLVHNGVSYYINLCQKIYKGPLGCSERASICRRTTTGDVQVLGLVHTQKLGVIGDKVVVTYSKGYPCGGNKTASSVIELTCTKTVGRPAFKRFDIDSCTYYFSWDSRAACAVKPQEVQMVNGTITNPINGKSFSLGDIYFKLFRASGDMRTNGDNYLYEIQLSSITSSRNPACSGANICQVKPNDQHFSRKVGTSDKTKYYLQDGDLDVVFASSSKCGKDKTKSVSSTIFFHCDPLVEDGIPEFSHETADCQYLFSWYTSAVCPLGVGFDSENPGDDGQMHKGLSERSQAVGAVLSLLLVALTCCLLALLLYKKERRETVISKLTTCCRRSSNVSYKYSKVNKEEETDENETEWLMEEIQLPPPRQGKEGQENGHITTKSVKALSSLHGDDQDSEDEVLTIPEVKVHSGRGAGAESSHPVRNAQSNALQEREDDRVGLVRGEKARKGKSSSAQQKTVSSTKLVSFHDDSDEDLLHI
Sequence of UniProt P06756 (P06756 whole entry): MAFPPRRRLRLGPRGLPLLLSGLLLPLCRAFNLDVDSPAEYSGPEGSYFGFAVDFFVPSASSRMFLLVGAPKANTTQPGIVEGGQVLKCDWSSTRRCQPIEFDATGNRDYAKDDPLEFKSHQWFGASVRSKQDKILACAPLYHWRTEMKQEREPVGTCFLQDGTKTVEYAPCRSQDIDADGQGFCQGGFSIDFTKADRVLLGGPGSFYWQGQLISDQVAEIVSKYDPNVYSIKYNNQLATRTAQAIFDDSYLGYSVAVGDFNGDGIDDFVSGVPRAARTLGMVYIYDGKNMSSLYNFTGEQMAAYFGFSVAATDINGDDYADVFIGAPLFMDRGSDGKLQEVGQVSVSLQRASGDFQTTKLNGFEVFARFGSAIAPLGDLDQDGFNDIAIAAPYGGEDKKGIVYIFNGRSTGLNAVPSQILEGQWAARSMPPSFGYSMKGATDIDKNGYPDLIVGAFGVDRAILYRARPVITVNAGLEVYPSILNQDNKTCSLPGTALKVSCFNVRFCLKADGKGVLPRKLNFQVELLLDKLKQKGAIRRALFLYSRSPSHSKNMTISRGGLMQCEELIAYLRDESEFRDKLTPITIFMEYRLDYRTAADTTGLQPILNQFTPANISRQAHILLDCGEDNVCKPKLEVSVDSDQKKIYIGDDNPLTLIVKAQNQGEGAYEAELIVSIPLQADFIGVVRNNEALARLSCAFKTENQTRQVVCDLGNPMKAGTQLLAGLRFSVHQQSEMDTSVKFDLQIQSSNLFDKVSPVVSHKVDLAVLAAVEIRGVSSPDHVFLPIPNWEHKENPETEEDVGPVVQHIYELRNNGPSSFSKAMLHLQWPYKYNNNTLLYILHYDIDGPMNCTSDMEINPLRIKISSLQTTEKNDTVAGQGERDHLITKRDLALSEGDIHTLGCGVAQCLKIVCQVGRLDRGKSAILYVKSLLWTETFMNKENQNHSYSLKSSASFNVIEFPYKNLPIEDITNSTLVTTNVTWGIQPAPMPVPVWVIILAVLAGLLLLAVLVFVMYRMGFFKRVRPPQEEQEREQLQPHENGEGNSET
Sequence of UniProt Q14247 (Q14247 whole entry): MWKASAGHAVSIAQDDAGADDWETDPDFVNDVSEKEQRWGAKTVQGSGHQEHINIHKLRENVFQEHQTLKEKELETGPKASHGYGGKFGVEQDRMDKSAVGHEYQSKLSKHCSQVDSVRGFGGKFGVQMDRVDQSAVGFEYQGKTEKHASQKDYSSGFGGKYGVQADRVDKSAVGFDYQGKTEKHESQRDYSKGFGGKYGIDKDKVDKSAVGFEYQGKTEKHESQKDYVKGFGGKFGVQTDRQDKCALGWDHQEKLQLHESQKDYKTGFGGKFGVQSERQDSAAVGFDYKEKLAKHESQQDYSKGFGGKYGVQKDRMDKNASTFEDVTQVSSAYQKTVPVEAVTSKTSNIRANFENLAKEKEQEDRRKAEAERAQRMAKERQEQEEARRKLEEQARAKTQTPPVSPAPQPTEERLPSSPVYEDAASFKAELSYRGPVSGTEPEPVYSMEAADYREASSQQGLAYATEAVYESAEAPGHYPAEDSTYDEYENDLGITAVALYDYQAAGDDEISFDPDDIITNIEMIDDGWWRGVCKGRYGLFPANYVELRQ
Sequence of UniProt Q9Y624 (Q9Y624 whole entry, stated change not applied): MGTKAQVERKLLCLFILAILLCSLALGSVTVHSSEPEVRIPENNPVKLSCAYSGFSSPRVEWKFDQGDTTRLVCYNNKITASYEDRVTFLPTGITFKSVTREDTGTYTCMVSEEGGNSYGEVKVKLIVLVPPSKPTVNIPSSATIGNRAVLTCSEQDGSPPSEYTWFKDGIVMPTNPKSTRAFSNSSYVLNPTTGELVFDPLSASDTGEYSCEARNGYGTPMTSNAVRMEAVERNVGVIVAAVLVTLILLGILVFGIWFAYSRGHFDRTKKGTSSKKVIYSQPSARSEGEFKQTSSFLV
Sequence of UniProt P23528 (P23528 whole entry): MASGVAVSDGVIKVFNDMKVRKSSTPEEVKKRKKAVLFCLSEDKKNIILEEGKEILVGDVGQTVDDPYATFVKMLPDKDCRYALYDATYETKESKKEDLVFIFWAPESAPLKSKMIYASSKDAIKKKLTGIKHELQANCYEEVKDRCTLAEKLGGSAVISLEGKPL
Sequence of UniProt P15328 (P15328 whole entry, looked up): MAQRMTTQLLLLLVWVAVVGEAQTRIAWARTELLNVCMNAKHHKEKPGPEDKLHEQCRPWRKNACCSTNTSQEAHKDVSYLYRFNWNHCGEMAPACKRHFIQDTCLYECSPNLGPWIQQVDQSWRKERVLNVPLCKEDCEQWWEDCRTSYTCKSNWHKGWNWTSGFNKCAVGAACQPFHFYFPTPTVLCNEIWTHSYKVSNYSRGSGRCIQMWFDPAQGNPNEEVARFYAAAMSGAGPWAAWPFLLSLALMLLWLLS
Sequence of UniProt P21926 (P21926 whole entry): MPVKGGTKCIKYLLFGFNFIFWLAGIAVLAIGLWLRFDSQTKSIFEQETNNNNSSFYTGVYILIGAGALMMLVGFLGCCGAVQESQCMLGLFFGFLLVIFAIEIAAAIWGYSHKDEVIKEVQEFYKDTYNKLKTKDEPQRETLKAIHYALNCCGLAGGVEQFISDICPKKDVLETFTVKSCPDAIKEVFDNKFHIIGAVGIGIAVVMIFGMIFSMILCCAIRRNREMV

Target	lysine labeling ratio R10:1
FRAS1 (lysine site: K3278) (UniProt Q86XX4)	2.1
FOLR1 (lysine site: K46) (UniProt P15328)	12.6
ACTR3 (lysine site: K42) (UniProt P61158)	1.04 (active)
NUCB2 (lysine site: K84) (UniProt P80303)	1.63 (active)
MARS (lysine site: K729) (UniProt P56192)	1.58 (active)
UniProt P05787 (lysine site: K325)	12.1
PSMB1 (lysine site: K204) (UniProt P20618)	2.46
ITGAV (lysine site: K165) (UniProt P06756)	10.3
TCP1 (lysine site: K199) (UniProt P17987)	4.14
UniProt P46781 (lysine site: K52)	2.39
LTBR (lysine site: K48) (UniProt P36941)	4.97
ITGA6 (lysine site: K986) (UniProt P23229)	1.78 (active)
SPTBN1 (lysine site: K1878) (UniProt Q01082)	4.5
SEMA3C (lysine site: K106) (UniProt Q99985)	0.653 (active)
MYO1C (lysine site: K781) (UniProt O00159)	1.34 (active)
YBX1 (lysine site: K170) (UniProt P67809)	9.44
ANXA2 (lysine site: K281) (UniProt P07355)	5.78
MSLN (lysine site: K306) (UniProt Q13421)	1.74 (active)
ITGA5 (lysine site: K588) (UniProt P08648)	1.72 (active)
UniProt Q13131 (lysine site: K56)	14.5

Target	lysine labeling ratio R10:1
ITGAV (lysine site: K581) (UniProt P06756)	0.709 (active)
PTPRB (lysine site: K718) (UniProt P23467)	1.5 (active)
CD9 (lysine site: K131) (UniProt P21926)	7.57
CTTN (lysine site: K184) (UniProt Q14247)	1.5 (active)
F11R (lysine site: K47) (UniProt Q9Y624)	5.07
CFL1 (lysine site: K78) (UniProt P23528)	1.61 (active)
UniProt Q6NZI2 (lysine site: K122)	5.32
FAM120A (lysine site: K673) (UniProt Q9NZB2)	1.15 (active)
IGF2R (lysine site: K303) (UniProt P11717)	2.37
EDIL3 (lysine site: K157) (UniProt O43854)	3.03
UniProt P61978 (lysine site: K405)	6.82
UniProt Q14574 (lysine site: K281)	1.99 (active)
THBS1 (lysine site: K968) (UniProt P07996)	1.48 (active)
IGF2R (lysine site: K1924) (UniProt P11717)	3.04
AHNAK (lysine site: K128) (UniProt Q09666)	1.37 (active)
UniProt Q15365 (lysine site: K314)	1.71 (active)
SLC4A2 (lysine site: K893) (UniProt P04920)	3.14
CKAP4 (lysine site: K223) (UniProt Q07065)	2.5
UniProt Q8WXI7 (lysine site: K13714)	7.68
CTTN (lysine site: K87) (UniProt Q14247)	2.06
